Drawing on PubChem BioAssay AID493131 (Broad Institute, 2011), this text covers activation for 23 molecules.

The campaign covered roughly 340,000 compounds. About 3,300 (0.97%) were called active. This excerpt belongs to a sample that is enriched for actives. Unmarked numbers belong to inactive results.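 Rule for the calls: active = mean activation above about 17%, with every replicate also reaching it (limit read from the data, passing the limit was not always enough); inconclusive = only one of the two conditions met; inactive = the rest.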

This experiment deals with Protein FosB (Mus musculus) (UniProt P13346). Kind of experiment: enhancers of mouse delta FosB DNA binding – biochemical, fluorescence polarization, TAMRA-CDK5 oligo, single point, primary screen (AID 493131).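 Note: fluorescence polarization rise as delta FosB binds a TAMRA Cdk5 AP-1 oligo.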 The settings on record: purified delta FosB, at 25 µM, active compounds read high, percent of positive-control signal above neutral wells.
Sequence of Protein FosB (Mus musculus) (P13346 whole entry, looked up): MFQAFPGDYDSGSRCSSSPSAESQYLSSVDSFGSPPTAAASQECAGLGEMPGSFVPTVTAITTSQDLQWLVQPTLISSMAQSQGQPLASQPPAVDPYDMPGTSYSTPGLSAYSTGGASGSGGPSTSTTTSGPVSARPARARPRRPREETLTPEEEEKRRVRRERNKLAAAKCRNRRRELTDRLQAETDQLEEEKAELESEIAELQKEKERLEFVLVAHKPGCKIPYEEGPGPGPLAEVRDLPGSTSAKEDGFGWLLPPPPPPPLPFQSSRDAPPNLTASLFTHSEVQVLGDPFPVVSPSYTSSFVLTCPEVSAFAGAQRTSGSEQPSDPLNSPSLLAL
Take `O=C(CCCn1c(=O)[nH]c2cc(Cl)ccc2c1=O)NCCN1CCN(c2ccccc2)CC1`: the activation is -5.22%.

In the case of `COc1cc(C(=O)N2CCN(C/C=C/c3ccccc3)CC2)cc(OC)c1C`, the activation is -7.31%.

Turning to `CCn1nc(C)c(NC(=O)/C=C/c2ccc(OC)c(COc3ccc(Br)cc3)c2)c1C`, the activation was 13.3%.

For the molecule `Cc1ccc(S(=O)(=O)NCC(=O)Nc2ccc3c(c2)OCCO3)cc1`, the activation is -0.347%.

For `CCCC1C(=O)N2C(N(C)C)=Nc3ccc(C)cc3N2C1=O` (stereo not drawn), the activation is 6.69%.

On to `Cc1cc(NC(=O)Nc2c[nH]c(=O)[nH]c2=O)ccc1Br`, for which the activation is 27% (active).

Take `COc1ccc(C(=O)Nc2ccnn2C2CCN(Cc3ccncc3)CC2)cc1`: the activation was -4.76%.

For `CCN(CC)CCCNC(=S)N(CCO)Cc1cc2cc3c(cc2[nH]c1=O)OCO3`, the activation was -3.62%.

For the molecule `O=C(CN1C(=O)S/C(=C\c2ccccc2Cl)C1=O)NC1C=CS(=O)(=O)C1` (stereo not drawn), the activation is -2.97%.

As to `CCNC(=O)COC(=O)/C=C/c1c(C)nn(Cc2cccc(OC)c2)c1Cl`, the activation is -7.6%.

`CCCCNC(=O)C(C)N(CCN(C)C)C(=O)CCCN1C(=O)NC(c2ccc(Cl)cc2)C(C(=O)OCc2ccccc2)=C1C` (stereo not drawn): the activation is -3.28%.

For the molecule `Cc1ccc(NC(=O)COc2ccc(/C=N\NC(=O)c3cccnc3)cc2)cc1C`, the activation was 82.7% (active).

Consider `CC(=O)Nc1ccc(S(=O)(=O)N(C)c2nc3ccccc3nc2Cl)cc1`, for which the activation is -7.23%.

As for `COC(=O)CN1C(=O)N/C(=C/c2ccc(OC)c(C)c2OC)C1=O`, the activation was -0.812%.

On to `COc1cccc(/C=C2\Sc3ccc(C(=O)NCC4CCCO4)cc3N(C)C2=O)c1` (stereo not drawn), for which the activation is 0.556%.

For the molecule `CCOC(=O)COn1c(=O)c(-c2ccc(OCC)cc2)[n+]([O-])c2ccccc21`, the activation was -3.65%.

As for `COc1ccc(Cn2c(=S)[nH]c3cc(C(=O)N4CCCCC4)ccc3c2=O)cc1`, the activation is 67.5% (active).

For the molecule `O=C(COc1coc(CN2CCN(c3ccccc3)CC2)cc1=O)N1CCc2ccccc21`, the activation was -7.12%.

As for `Cc1nc(/N=C(\N)NC(=O)NC2CCCCC2)nc2ccccc12`, the activation was 3.68%.

For the molecule `CCOc1ccccc1NC(=O)Cn1ncc2ccc([N+](=O)[O-])cc21`, the activation was -5.27%.

As for `Cc1ccc(OCC(=O)Nc2ccccc2C(=O)NC2CC2)cc1C`, the activation was 36.7% (active).

As to `CC(C)=C1C2CCC1C1C(=O)N(NC(=O)c3ccco3)C(=O)C21` (stereo not drawn), the activation is 5.44%.

`CC(=O)Nc1ccc(NC(=O)COc2ccccc2C(=O)Nc2cccc(Cl)c2Cl)cc1`: the activation is 26% (active).
